HEK cytotox – HEK 293 cell cytotoxicity; HEK 293 viability, ATP luminescence (CellTiter-Glo), 48-72 h; Potency, µM (top dose mostly 115 µM), without a hit: at the highest dose activity change, negative = cytotoxicity, usual class: inhibitors; 94,000 compounds, 6.6% hits; note: nearly all actives have a fitted effect of over 60% in size
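Pintool-delivered compounds were incubated with HEK 293 cells (250 cells/well) at 37 degree Celsius for 48 or 72 hr. ATP-dependent luminescence (CellTiter-Glo) then reported remaining viable cells.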
NPR1 antag – human Npr1 receptor antagonism. P16066. HEK293 hNpr1 GloSensor cGMP, ANP-stimulated luminescence. Potency, µM (doses to about 46.3 µM), without a hit: at the highest dose activity change, negative = inhibition, hits mostly inhibitors. 76,000 compounds, 1.6% hits. AID 1347048; calls by dose curve; note: nearly all actives have a fitted effect of over 60% in size
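HEK293 cells stably expressing human Npr1 and cGMP GloSensor pGS-40F, loaded 2 h with 2% GloSensor reagent, given compound 30 min at room temperature. Luminescence read before and 20 min after 0.1 nM hNppA.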
NIH3T3 tox – NIH 3T3 cell cytotoxicity | 94,000 compounds, 4.3% hits | Potency, µM (titrated, usually from 96.7 µM), for inactives: top-dose activity change, negative = cytotoxicity, hits mostly inhibitors | NIH 3T3 viability, CellTiter-Glo ATP luminescence, 48-72 h; note: nearly all actives have a fitted effect of over 55% in size
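Viability of NIH 3T3 cells after 48 or 72 hr compound treatment at 37 °C was assessed by CellTiter-Glo, with luminescence imaged following a 10 min room-temperature step.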
Luciferase inh – inhibitors of firefly (Photinus pyralis) luciferase; P08659; purified P. pyralis luciferase, luminescence, biochemical; Potency, µM (series often up to 115 µM), most hits filed as inhibitors; 76,000 compounds, 2.5% hits; note: nearly all actives have a fitted effect of over 65% in size
Target sequence (P08659 whole entry, looked up): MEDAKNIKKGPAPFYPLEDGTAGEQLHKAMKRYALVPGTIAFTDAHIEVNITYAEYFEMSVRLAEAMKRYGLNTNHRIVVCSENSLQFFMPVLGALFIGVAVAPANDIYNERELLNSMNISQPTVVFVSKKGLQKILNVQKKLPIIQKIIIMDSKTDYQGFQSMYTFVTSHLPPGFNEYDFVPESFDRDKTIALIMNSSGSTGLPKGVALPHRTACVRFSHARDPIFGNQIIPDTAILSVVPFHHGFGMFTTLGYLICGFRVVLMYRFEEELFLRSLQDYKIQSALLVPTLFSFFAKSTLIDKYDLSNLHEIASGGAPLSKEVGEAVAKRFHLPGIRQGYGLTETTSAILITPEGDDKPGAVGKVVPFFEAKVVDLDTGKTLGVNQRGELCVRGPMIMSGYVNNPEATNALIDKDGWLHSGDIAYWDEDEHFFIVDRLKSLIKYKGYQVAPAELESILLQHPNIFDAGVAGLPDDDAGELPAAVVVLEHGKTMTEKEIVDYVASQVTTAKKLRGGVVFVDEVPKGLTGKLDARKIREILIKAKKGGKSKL
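Inhibitors were tested against purified firefly luciferase in a biochemical, low-substrate format (both substrates at 10uM) and luminescence measured with a CCD imager.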
The depositor's hits bear a star; i = inactive; ? = inconclusive; nt = no result given; ! = repeats disagree; [ ] = remark or other dose. Only some compounds are listed: those with a hit (about 11% of all), similar ones and a draw of the others. Unless noted, calls come from the whole dose curve; as a rule, active = well fitted curve in the direction sought with a large enough effect; inconclusive = small, poorly fitted or top-dose-only effect, or another doubt; inactive = no such curve, though single readings can be large; an effect the other way counts as inactive or inconclusive. % is set by controls: 0 for no effect and ±100 for the full control effect; potency is the fitted concentration of half-maximal effect.

SMILES | HEK cytotox | NPR1 antag | NIH3T3 tox | Luciferase inh
CC(=O)N1CCC(Cc2noc(-c3ccc(F)cc3)n2)C1 (centres undefined) | -2.5% | -0.4% | -5.5% | i
Cc1cccc(CN2CCC3(CC2)Cc2ccccc2CNC3=O)n1 | i | nt | i | nt
COc1ccc(NC(=O)Nc2cccn3nc(C)nc23)cc1 | ? | -13.7% | ? | 17.8µM*
CC1=C[C@@H](CN2CCC(C(N)=O)CC2)[C@H](C(C)C)C[C@H]1Cc1nnc(-c2ccc(N(C)C)cc2)o1 | 39.8µM* | 4.7% | 35.5µM* | i
COc1ccc(-c2cnc3[nH]cc(CC(=O)NCCc4ccccn4)c3c2)cc1 | -22.7%[172 µM] | 3.5%[70.6 µM] | ? | i
Cc1ccc(-n2nc(C)c([C@@H]3C=C[C@@H](NCc4cccc(C#N)c4)C3)c2C)cc1Cl | 25.1µM* | ? | ? | ?
O=C(Cc1ccccc1)N1CCC[C@H]1c1nc(-c2ccccc2Cl)no1 | ? | 1.4% | -28.1% | i
COc1ccc(Nc2ccnc(N3CCN(C(=O)Nc4ccccc4)CC3)n2)cc1 | 25.1µM* | nt | ? | nt
CCC(CC)CN1CCC2(CC1)CC1C(=O)N(CC)C(=O)N1C2 (centres undefined) | ? | 1.6% | -14.6% | i
O=S(=O)(c1ccc(-n2cccn2)cc1)N1CCCC2(CCNC2)C1 (centres undefined) | ? | 4.3% | -16.8% | i
O=C(CCc1ccccc1)N1CCCC(n2cc(-c3nc(-c4ccccc4)no3)nn2)C1 (centres undefined) | 44.7µM* | ? | ? | ?
Cn1cc(CN2CCOC[C@H]2c2ncc(-c3ccc(F)cc3F)[nH]2)c2ccccc21 | 50.1µM* | -27.0%[70.6 µM] | 50.1µM* | i
CC(=O)NCC(=O)N1CCCC(n2cc(-c3nc(-c4ccccc4)no3)nn2)C1 (centres undefined) | -22.7% | -9.6% | -18.3% | 35.5µM*
CN(C)CCCOCC1(C)COc2ccc(C(=O)Nc3cccc(Cl)c3)cc2N1 (centres undefined) | 35.5µM* | -6.9%[70.6 µM] | ? | i
COc1cccc(OCC2CN(Cc3cccc(C(F)(F)F)c3)C(=O)c3c(ccnc3-c3ccc(OCC(=O)O)cc3)O2)c1OC (centres undefined) | 4.7% | 0.4% | ? | 44.7µM*
Cc1nn(-c2cccc(Br)c2)c(C)c1[C@@H]1C=C[C@@H](NS(C)(=O)=O)C1 | ? | ? | ? | 56.2µM*
Cc1ccc(-n2nc(C)c([C@@H]3C=C[C@@H](NS(=O)(=O)c4cccs4)C3)c2C)cc1Cl | 44.7µM* | ? | 35.5µM* | ?
O=C(NCCCc1ccccc1)c1n[nH]c2c1CN(C(=O)c1ccc(F)cc1F)CC2 | 79.4µM* | 2.3% | ? | i
COc1ccccc1-c1ccc(C(=O)N2CCC(N[S+](=O)([O-])c3cccs3)CC2)cc1 | 89.1µM*! | nt | ? | nt
Cc1cc(S(=O)(=O)N2CCC(Oc3ccc(C(N)=O)cn3)CC2)ccc1Cl | ? | ? | ? | i
CCn1cc(S(=O)(=O)N2CC3(CCCCC3)CC2COc2ccc(OC)cc2)cn1 (centres undefined) | 31.6µM* | nt | ? | nt
Cc1ccc(CC(=O)N2CCC(Cc3nc(-c4ccccc4)no3)CC2)cc1 | ? | ? | ? | i
Cc1cnn(CCC(=O)N2CCC3(CCOCC3)CC2)c1 | ? | 2.1% | 0.6% | i
CN1C[C@@H](NC(=O)Nc2ccccc2)C[C@H]1c1nc(-c2ccc(F)cc2)no1 | 56.2µM* | ? | ? | i
N#Cc1cccc(CN(Cc2cccc(C#N)c2)[C@@H]2CO[C@H](CNC(=O)c3ccccc3)[C@H]2O)c1 | 79.4µM* | 0.6% | ? | i
SMILES | HEK cytotox | NPR1 antag | NIH3T3 tox | Luciferase inh
CCn1ncc(NC(=O)Cn2ncc3cc(-c4cccc(C#N)c4)ccc32)n1 | 25.1µM* | ? | ? | i
Cc1nn(C)c2nc(NCCCOC3CCCC3)sc12 | 31.6µM* | ? | ? | 35.5µM*
COc1cccc(-c2cc3c(ccn3CC3CCN(C)CC3)c(N3CCOCC3)n2)c1 | 63.1µM* | -0.4%[70.6 µM] | 25.1µM* | i
COCCNC(=O)[C@@H]1CCC[C@@H](NC(=O)C(C)(C)C)CN(C)C(=O)C1 | -8.1%[172 µM] | 2.7%[70.6 µM] | -2.9%[138 µM] | i
O=C(c1ccc2c(c1)OCO2)N1CCC(Cc2nc(-c3ccccc3)no2)CC1 | 10µM* | 3.98µM* | ? | ?
Cc1ccc(CN2CCCC(c3nc(-c4cccnc4)no3)CCNC(=O)CC2)s1 (centres undefined) | 89.1µM* | -2.8% | ? | i
O=C([C@@H]1C[C@H](F)CN1C(=O)C1(c2ccccc2)CC1)N1CCCCC1 | -12.9% | nt | -19.9% | nt
CSc1ccc(CNC(=O)c2noc(-c3ccc(F)cc3)n2)cc1 | -27.4% | -9.2% | ? | 28.2µM*
COc1ccc(CN2C=C(C(=O)OCc3noc(-c4cccc(F)c4)n3)C(C)=NS2(=O)=O)cc1 | -26.0% | 0.0% | -42.7% | i
O=C1CC2(CCN(C(=O)C3CCN(C(=O)C4CCCC4)CC3)CC2)Oc2ccccc2N1 | ? | nt | -0.8% | nt
O=C(Nc1cccc2ccccc12)O[C@@H]1CO[C@H]2[C@@H]1OC[C@@H]2NCC1CCCCC1 | 44.7µM* | -22.0%[70.6 µM] | ? | i
COc1ccc(-c2noc(CC3CCN(C(=O)Cc4ccsc4)CC3)n2)cc1 | 44.7µM* | ? | ? | i
CCC(=O)N1CC(C(=O)N2CCN(c3ccccn3)CC2)C2(CCOCC2)C1 (centres undefined) | -1.2% | 4.7% | 3.8% | i
CC(C)c1cc(C(=O)NCC2OCCc3ccccc32)nc2ncnn12 (centres undefined) | -19.6% | -6.3% | -19.5% | i
CN1C(=O)C(CC(=O)NCc2noc(-c3c(F)cccc3F)n2)N(C)C1=O (centres undefined) | 1.1% | -2.3% | i | i
COc1cccc(CN2CCC(C(=O)N3CCCCCCNC(=O)CC3)CC2)c1 | i | 1.8% | -2.4% | i
Cc1ccc(-c2nc(C(=O)N3CCN(c4cccc(C)c4)CC3)no2)cc1 | ? | 4.4% | ? | 17.8µM*
CCC(=O)N1CCc2[nH]nc(C(=O)NCCCc3ccccc3)c2C1 | ? | -12.5% | ? | i
O=C1COCC2(CN(c3ccc(C(F)(F)F)cn3)C2)CN1c1ccc(F)cc1 | ? | -3.2%[70.6 µM] | ? | i
COc1ccc(-n2nc(C3CCCN(C(=O)Cc4ccccn4)C3)[nH]c2=O)cc1 (centres undefined) | 0.6% | 0.0% | -7.6% | i
CC(=O)N1CCC(Cc2noc(-c3ccccc3)n2)C1 (centres undefined) | ? | 4.4% | -12.6% | i
CC1=C[C@@H](CNS(=O)(=O)c2cccc(F)c2)[C@H](C(C)C)C[C@H]1CC(=O)O | -30.7%[172 µM] | -1.4%[70.6 µM] | 44.7µM* | i

Screening data from PubChem.
